# From PubChem BioAssay (Tox21)
# Activity calls are given as the source filed them. Calls follow the shape of the dose curve; as a rule, active = well fitted curve in the direction sought with a large enough effect in the repeat runs; inconclusive = weak or mixed curves; inactive = flat fitted curve, though single readings scatter.
# Assay: qHTS assay to test for compound auto fluorescence at 460 nm (blue) in HEK293 cell free culture (AID 720681)
# Conditions: cell-free medium, autofluorescence 405/460 nm (blue); series mostly up to 91.3 µM
# How it was run: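 Blue fluorescence (Ex 405/Em 460 nm, triamterene-equivalent) was read immediately after pin transfer of compound or DMSO into medium (DMEM, 10% FBS) without cells.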
row,SMILES,outcome
1,CNC(=O)N(C)c1nnc(C(C)(C)C)s1,inactive
2,CCC(C)c1cc([N+](=O)[O-])cc([N+](=O)[O-])c1O (stereo not given),inactive
3,COP(=O)(OC)OC,inactive
4,CCN(CC)C(=O)SCc1ccc(Cl)cc1,inactive
5,CCN(N=O)C(N)=O,inactive
6,Cc1ccccc1[N+](=O)[O-],inactive
7,Cc1ccc(OP(=O)(Oc2ccc(C)cc2)Oc2ccc(C)cc2)cc1,inactive
8,O=C(O)CC[N+](=O)[O-],inactive
9,CCCCC(CC)COC(=O)c1ccc(C(=O)OCC(CC)CCCC)c(C(=O)OCC(CC)CCCC)c1 (stereo not given),inactive
10,Nn1cnnc1,inactive
11,N[C@@H](Cc1ccc(N(CCCl)CCCl)cc1)C(=O)O,inactive
12,c1nc[nH]n1,inactive
13,CCOP(=S)(OCC)O/N=C(\C#N)c1ccccc1,inactive
14,C[C@]12CCC(=O)C[C@@H]1CC[C@@H]1[C@@H]2CC[C@]2(C)[C@@H](O)CC[C@@H]12,inactive
15,O=c1oc2ccccc2c(O)c1C(CC(O)c1ccc(-c2ccc(Br)cc2)cc1)c1ccccc1 (stereo not given),inactive
16,Nc1ccc(Cl)c(Cl)c1,inactive
17,ClC1C(Cl)C(Cl)C(Cl)C(Cl)C1Cl (stereo not given),inactive
18,CCCCN(CCCC)N=O,inactive

row,SMILES,outcome
1,O=C(Nc1ccc(Br)cc1)c1cc(Br)cc(Br)c1O,inactive
2,S=C1NCCN1,inactive
3,CCOC(=S)S,inactive
4,Oc1c(Cl)c(Cl)c(Cl)c(Cl)c1Cl,inactive
5,O=P(Oc1ccccc1)(Oc1ccccc1)Oc1ccccc1,inactive
6,CC(O)CCO (stereo not given),inactive
7,O=P(O)(O)CCCl,inactive
8,c1ccc(NNc2ccccc2)cc1,inactive
9,CC(C)(OOC(C)(C)c1ccccc1)c1ccccc1,inactive
10,CC(C)N(C(=O)SCC(Cl)=C(Cl)Cl)C(C)C,inactive
11,O=[N+]([O-])c1ccc(O)c([N+](=O)[O-])c1,inactive
12,O=[N+]([O-])c1cccc2ccccc12,inactive
13,COP(=S)(OC)Oc1cc(Cl)c(Cl)cc1Cl,inactive
14,C=CCc1ccc2c(c1)OCO2,inactive
15,CCN(CC)N=O,inactive
16,C#C[C@]1(O)CC[C@H]2[C@@H]3CCC4=CC(=O)CC[C@]4(C)[C@H]3CC[C@@]21C,inactive
17,c1ccc(P(c2ccccc2)c2ccccc2)cc1,inactive
18,Cc1cc(Cl)ccc1OCCCC(=O)O,inactive

# Assay: qHTS assay to test for compound auto fluorescence at 535 nm (green) in HEK293 cell free culture (AID 720682)
# Conditions: cell-free medium, green autofluorescence 485/535 nm; series mostly up to 91.3 µM
# How it was run: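 Steps: dispense DMEM/10% FBS into empty wells; pin in compound or DMSO; measure fluorescence at 485/535 nm. Values are fluorescein equivalents.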
row,SMILES,outcome
1,CNC(=O)N(C)c1nnc(C(C)(C)C)s1,inactive
2,CCC(C)c1cc([N+](=O)[O-])cc([N+](=O)[O-])c1O (stereo not given),inactive
3,COP(=O)(OC)OC,inactive
4,CCN(CC)C(=O)SCc1ccc(Cl)cc1,inactive
5,CCN(N=O)C(N)=O,inactive
6,Cc1ccccc1[N+](=O)[O-],inactive
7,Cc1ccc(OP(=O)(Oc2ccc(C)cc2)Oc2ccc(C)cc2)cc1,inactive
8,O=C(O)CC[N+](=O)[O-],inactive
9,CCCCC(CC)COC(=O)c1ccc(C(=O)OCC(CC)CCCC)c(C(=O)OCC(CC)CCCC)c1 (stereo not given),inactive
10,Nn1cnnc1,inactive
11,N[C@@H](Cc1ccc(N(CCCl)CCCl)cc1)C(=O)O,inactive
12,c1nc[nH]n1,inactive
13,CCOP(=S)(OCC)O/N=C(\C#N)c1ccccc1,inactive
14,C[C@]12CCC(=O)C[C@@H]1CC[C@@H]1[C@@H]2CC[C@]2(C)[C@@H](O)CC[C@@H]12,inactive
15,O=c1oc2ccccc2c(O)c1C(CC(O)c1ccc(-c2ccc(Br)cc2)cc1)c1ccccc1 (stereo not given),inactive
16,Nc1ccc(Cl)c(Cl)c1,inactive
17,ClC1C(Cl)C(Cl)C(Cl)C(Cl)C1Cl (stereo not given),inactive
18,CN(C)c1ccc(C(=O)c2ccc(N(C)C)cc2)cc1,inactive
19,CCCCN(CCCC)N=O,inactive

row,SMILES,outcome
1,O=C(Nc1ccc(Br)cc1)c1cc(Br)cc(Br)c1O,inactive
2,S=C1NCCN1,inactive
3,CCOC(=S)S,inactive
4,Oc1c(Cl)c(Cl)c(Cl)c(Cl)c1Cl,inactive
5,O=P(Oc1ccccc1)(Oc1ccccc1)Oc1ccccc1,inactive
6,CC(O)CCO (stereo not given),inactive
7,O=P(O)(O)CCCl,inactive
8,c1ccc(NNc2ccccc2)cc1,inactive
9,CC(C)(OOC(C)(C)c1ccccc1)c1ccccc1,inactive
10,CC(C)N(C(=O)SCC(Cl)=C(Cl)Cl)C(C)C,inactive
11,O=[N+]([O-])c1ccc(O)c([N+](=O)[O-])c1,inactive
12,O=[N+]([O-])c1cccc2ccccc12,inactive
13,COP(=S)(OC)Oc1cc(Cl)c(Cl)cc1Cl,inactive
14,C=CCc1ccc2c(c1)OCO2,inactive
15,CCN(CC)N=O,inactive
16,C#C[C@]1(O)CC[C@H]2[C@@H]3CCC4=CC(=O)CC[C@]4(C)[C@H]3CC[C@@]21C,inactive
17,c1ccc(P(c2ccccc2)c2ccccc2)cc1,inactive
18,Cc1cc(Cl)ccc1OCCCC(=O)O,inactive

# Assay: qHTS assay to test for compound auto fluorescence at 590 nm (red) in HEK293 cell free culture (AID 720683)
# Conditions: cell-free medium autofluorescence, Ex540/Em590 red; series mostly up to 91.3 µM
# How it was run: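 Red-channel autofluorescence of compounds in culture medium (DMEM, 10% FBS), no cells, measured at 540/590 nm. Rose Bengal sodium is the reference fluorophore for equivalence.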
row,SMILES,outcome
1,COP(=O)(OC)OC,inactive
2,CCN(N=O)C(N)=O,inactive
3,Cc1ccccc1[N+](=O)[O-],inactive
4,Cc1ccc(OP(=O)(Oc2ccc(C)cc2)Oc2ccc(C)cc2)cc1,inactive
5,O=C(O)CC[N+](=O)[O-],inactive
6,CCCCC(CC)COC(=O)c1ccc(C(=O)OCC(CC)CCCC)c(C(=O)OCC(CC)CCCC)c1 (stereo not given),inactive
7,Nn1cnnc1,inactive
8,c1nc[nH]n1,inactive
9,C[C@]12CCC(=O)C[C@@H]1CC[C@@H]1[C@@H]2CC[C@]2(C)[C@@H](O)CC[C@@H]12,inactive
10,O=c1oc2ccccc2c(O)c1C(CC(O)c1ccc(-c2ccc(Br)cc2)cc1)c1ccccc1 (stereo not given),inactive
11,Nc1ccc(Cl)c(Cl)c1,inactive
12,ClC1C(Cl)C(Cl)C(Cl)C(Cl)C1Cl (stereo not given),inactive
13,CN(C)c1ccc(C(=O)c2ccc(N(C)C)cc2)cc1,inactive
14,CCCCN(CCCC)N=O,inactive
15,CCOC(=S)S,inactive
16,Oc1c(Cl)c(Cl)c(Cl)c(Cl)c1Cl,inactive
17,O=P(Oc1ccccc1)(Oc1ccccc1)Oc1ccccc1,inactive
18,c1ccc(NNc2ccccc2)cc1,inactive
19,COP(=S)(OC)Oc1cc(Cl)c(Cl)cc1Cl,inactive
20,C=CCc1ccc2c(c1)OCO2,inactive
21,CCN(CC)N=O,inactive
22,C#C[C@]1(O)CC[C@H]2[C@@H]3CCC4=CC(=O)CC[C@]4(C)[C@H]3CC[C@@]21C,inactive
